Screening results: PubChem, several laboratories
An excerpt weighted towards active compounds, which were near 2.5% of everything screened.
FXN GAA850 act: FXN promoter activators, primary screen, cell-based, luciferase luminescence, HEK293 lucGAA850; HEK293 lucGAA850 FXN promoter luciferase reporter, 24 h; percent of 10 µM SAHA response; activation, % at 6 µM; 360,000 compounds, 0.56% hits;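 active = activation above the average of all compounds screened plus 3 SD, cutoff fixed separately per campaign, cut at about 7.5% in these data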;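 note: 0% = DMSO wells and 100% = 10 µM SAHA wells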
EWS-Fli block: EWS/Fli-driven NR0B1 reporter inhibitors, primary screen, A673 cells, NR0B1 luciferase, luminescence, MLPCN library; viability-normalised; inhibition, % at 12.6 µM; 350,000 compounds, 0.67% hits; AID 651661, 2012;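 active = mean inhibition of at least 50% after viability correction, with every replicate also passing that limit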;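 note: firefly luciferase signal divided by Alamar Blue viability fluorescence both relative to DMSO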
F508del corr: F508del CFTR correction, initial screen, CFBE line, single point. activity (quench increase), % at 7.58 µM. AID 720511, 2013. CFBE cells, YFP halide quenching; stimulated with forskolin plus potentiator P3; % fluorescence drop versus neutral controls. 350,000 compounds, 0.36% hits;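 active = mean added fluorescence quench of at least 8% versus neutral control, with both replicates also reaching 8%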;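 note: cells transiently co-express mutant CFTR-F508del with the halide-sensitive YFP; corrector assay measuring rescue of mutant channel to the surface after 24 h compound exposure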
PAX8 inh HTS: inhibitors of PAX8-driven TPO luciferase reporter, primary screen, RMG-I cells, single concentration. SteadyGlo, 24 h. inhibition, % at 12.6 µM. 360,000 compounds, 1.2% hits;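 active = mean replicate inhibition at least 60% with every replicate also reaching 60%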;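 note: luciferase light reporting Pax8 driven TPO promoter activity; plate controls were median of neutral control wells for no effect and mitoxantrone controls for full effect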
Env fusion inh: inhibitors of HIV-1 Env-driven cell-cell fusion, primary screen, HeLa-JRFL effector, CEM21 target cells, luciferase | 360,000 compounds, 1.1% hits | inhibition, % at 12.3 µM;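 active = mean replicate inhibition score of at least 50 and every replicate individually at or above 50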;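 note: 0% = plate neutral controls and 100% = maraviroc near 300 nM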
* = called active by the depositor; ? = inconclusive; . = no result given; ! = repeats disagree; [ ] = another dose, or the depositor's remark.

SMILES	FXN GAA850 act	EWS-Fli block	F508del corr	PAX8 inh HTS	Env fusion inh
COc1cccc(CNc2ncc(C(=O)Nc3cc(OC)c(OC)c(OC)c3)c(C)n2)c1	-3.9	52.3*	4.2	32.6	-0.2
CN1C(=O)c2cc(NC(=O)C3CCCC3)ccc2OC[C@H]2O[C@@H](CC(=O)Nc3ccccc3)CC[C@H]21	.	6.4	-0.3	28.7	-0.3[16.7 µM]
COc1ccc(C#Cc2ccc3c(c2)O[C@H](CN(C)C(=O)c2ccccn2)[C@H](C)CN([C@@H](C)CO)S3(=O)=O)cc1	.	0.9	-1.4	13.7	26.2[16.7 µM]
CC(=O)N(C)C[C@@H]1Oc2cc(C#CCC(C)C)ccc2S(=O)(=O)N([C@@H](C)CO)C[C@H]1C	.	11.7	3.3	.	5.5[16.7 µM]
Cc1ccc(NC(=O)Cc2nc(-c3c[nH]c(C(=O)N4CCCC4)c3)cs2)c(C)c1	-3.1	15.4	8.8*	12.9	-2.2
COc1cc(C(=O)Nc2ccc3c(c2)Cc2ccccc2-3)cc(OC)c1OC	-5.5	17.0	6.3	13.3	-292.1
COc1cccc(-c2ccc3c(c2)[C@@H]2[C@@H](CCN2S(=O)(=O)c2ccc(F)cc2)[C@H](CO)N3C)c1	.	0.3	5.0	?	.
C[C@H]1C=C(C(=O)N2CCN(Cc3ccc4c(c3)OCO4)CC2)O[C@@H](OCCCCO)C1	.	-3.8	1.7	-5.9	7.3[16.7 µM]
O=C(C[C@H]1C=C[C@H](NC(=O)Nc2cccc(F)c2)[C@@H](CO)O1)NCC1CC1	.	-6.9	1.8	0.2	7.7[16.7 µM]
NC(=O)c1cc([N+](=O)[O-])ccc1NCc1ccc(F)cc1	7.3	-59.1	-1.4	-38.7	-29.4
CCCNC(=O)Nc1ccc2c(c1)C(=O)N(C)C[C@H](OC)[C@@H](C)CN(CC1CCCC1)[C@H](C)CO2	.	3.4	-0.8	.	.
CC1CN(S(=O)(=O)c2ccc(C(=O)Nc3ccccc3F)cc2)CC(C)O1 (stereo not drawn)	-1.0	7.4	9.1*	8.4	.
Cc1ccc(S(=O)(=O)Nc2ccc3c(c2)C(=O)N([C@@H](C)CO)C[C@@H](C)[C@@H](CN(C)Cc2ccc(Cl)c(Cl)c2)OCCCC[C@@H](C)O3)cc1	.	-14.9	4.4	96.3*	30.0[16.7 µM]
O=C(O)C1=C[C@@H](O)[C@@H](O)[C@H](O)C1	0.0	3.1	9.7*	10.6	-7.8
Cc1cc(C(=O)Nc2cccc3c2O[C@H](CN(C)Cc2ccc(Oc4ccccc4)cc2)[C@@H](C)CN([C@@H](C)CO)C3=O)n(C)n1	.	-18.8	3.4	67.6*	15.4[16.7 µM]
COc1ccc(CN(C)C[C@H]2OCCCC[C@@H](C)Oc3ccc(NS(=O)(=O)c4ccc(OC)cc4)cc3C(=O)N([C@H](C)CO)C[C@H]2C)cc1	.	.	2.0	12.6	.
C[C@@H]1CN([C@H](C)CO)C(=O)c2cc(NS(C)(=O)=O)ccc2O[C@@H]1CN(C)S(=O)(=O)c1cn(C)cn1	.	-41.7	-1.4	.	.
COC(=O)c1cccc(-c2noc(-c3ccccc3F)n2)c1	1.6	89.8*	-0.8	45.9	13.2
Cc1cccc(Nc2nc(-c3c(C)nc4ccccn34)cs2)c1	-1.1	.	.	.	92.4*
COc1ccc2c3c(n(C)c2c1)[C@H](CO)N(C(=O)c1ccccc1)CC31CN(Cc2ccccc2OC)C1	.	-4.5	3.5	.	.
Nc1ccn(C2OC(CO)C(O)C2O)c(=O)n1 (stereo not drawn)	-5.6	38.6	9.7*	.	.
C[C@@H]1CCCCO[C@@H](CN(C)Cc2ccc(C(F)(F)F)cc2)[C@H](C)CN([C@H](C)CO)C(=O)c2cc(NS(=O)(=O)c3ccccc3)ccc2O1	.	13.4	-2.2	92.0*	21.9[16.7 µM]
Cc1ccccc1/C=N/Nc1ccnc2cc(Cl)ccc12	-3.0	20.7	.	7.0	-18.7
Cc1cccc(C)c1NC(=O)Nc1nc(C(N)c2ccccc2Cl)cs1 (stereo not drawn)	-0.2	13.5	-1.5	-8.6	-30.2
Cc1ccc(S(=O)(=O)N[C@@H]2CC[C@@H](CCn3cc(C4CCCC4)nn3)O[C@H]2CO)cc1	.	.	0.3	6.8	.
SMILES	FXN GAA850 act	EWS-Fli block	F508del corr	PAX8 inh HTS	Env fusion inh
C[C@H](CO)N1C[C@H](C)[C@@H](CN(C)C(=O)Nc2ccc3c(c2)OCO3)OCCCC[C@H](C)Oc2ccc(NC(=O)CCC(F)(F)F)cc2C1=O	.	-16.3	0.7	.	-24.9[16.7 µM]
Cc1ccc(S(=O)(=O)Nc2ccc3c(c2)CC(=O)N([C@H](C)CO)C[C@H](C)[C@@H](CN(C)Cc2ccc(C(=O)O)cc2)O3)cc1	.	.	-0.3	-11.3	.
C[C@@H]1CN([C@@H](C)CO)C(=O)CCCn2nncc2CO[C@H]1CN(C)S(=O)(=O)c1ccc(Cl)cc1	2.2	1.3	-0.1	102.1*!	-8.9
CN1/C(=C/C=C/c2n(C)c3cc([N+](=O)[O-])c([N+](=O)[O-])cc3[n+]2C)C(C)(C)c2ccccc21	-3.9	-75.4	1.2	100.0*	14.9
O=C(c1ccc(S(=O)(=O)Nc2ccc(F)cc2)cc1)N1CCN(C(=O)c2ccco2)CC1	-0.9	.	.	.	73.2*
COc1ccc(NS(=O)(=O)c2cc(NC(=O)c3ccc(=O)[nH]n3)ccc2C)cc1	-2.8	56.2*	-1.1	26.1	10.3
Cc1ccc(S(=O)(=O)N(C)C[C@H]2Oc3ccc(NC(=O)CCCN(C)C)cc3CC(=O)N([C@H](C)CO)C[C@H]2C)cc1	.	0.6	3.6	-0.9	.
COc1ccc(OC)c2sc(N(CCN(C)C)C(=O)/C=C/c3cccs3)nc12	-0.2	.	-0.5	78.9*	23.3
Cc1noc(C)c1S(=O)(=O)Nc1ccc2c(c1)C(=O)N([C@H](C)CO)C[C@@H](C)[C@H](CN(C)Cc1ccc(Cl)c(Cl)c1)OCCCC[C@@H](C)O2	.	22.0	-3.7	74.7*	35.8[16.7 µM]
CCC(=O)Nc1sc2c(c1C(N)=O)CCN(C(C)=O)C2	0.0	4.2	-1.5	-0.4	21.2
Cc1cccc(-n2ncc3c(N4CCOCC4)ncnc32)c1	-4.5	67.9*	0.9	47.0	-18.0
Cc1ccc(S(=O)(=O)N2C[C@H]3C(=O)C[C@@H]4C(=O)N(c5ccccc5)C(=O)[C@@H]4[C@@H]3C[C@@H]2c2ccccc2)cc1	.	-7.0	3.8	-5.2	-98.3
COc1ccc(S(=O)(=O)Nc2ccc3c(c2)C(=O)N([C@H](C)CO)C[C@H](C)[C@H](CN(C)S(=O)(=O)c2ccc(C)cc2)OCCCC[C@H](C)O3)cc1	.	9.3	3.5	71.8*	-10.8[16.7 µM]
CC(C)NC(=O)Nc1ccc2c(c1)CC(=O)N([C@H](C)CO)C[C@H](C)[C@@H](CN(C)Cc1ccc(Cl)c(Cl)c1)O2	.	.	-2.4	12.4	.
CCN(CC)CCNc1cc(C)nc2c1C(=O)C(=O)C=C2N1CCCCC1	-4.6	-17.2	2.0	73.1*	2.8
O=[N+]([O-])c1ccc(N2CCN(Cc3ccccc3)CC2)c2c1no[n+]2[O-]	-10.1	48.6	-6.2	98.9*	-314.6
C[C@@H]1CCCCO[C@@H](CN(C)C(=O)Nc2ccc(C(F)(F)F)cc2)[C@@H](C)CN([C@H](C)CO)C(=O)c2cc(NS(=O)(=O)c3ccc(F)cc3)ccc2O1	.	.	2.3	66.3*	.
O=C(C(Cc1ccccc1)N1C(=O)c2ccccc2C1=O)N1c2ccccc2CCc2ccccc21 (stereo not drawn)	2.6	21.5	-2.5	4.6	65.6*
